Test results: PubChem BioAssay AID1159580 (chemical genetic matrix, 2015)
Out of some 5,500 compounds screened, about 2,000 (36%) were called active. Inconclusive results (about 18%) are left out. No stated cut-off is given here; in the data, active means normalized growth mostly below about 0.91 (no sharp cut-off); inconclusive means no clear call, values can overlap the other calls; inactive means mostly above about 0.92. Some of the results follow.

Test: chemical genetic growth profiling, strain panel (AID 1159580);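 further: tested at 20 µM; growth read once vehicle control cultures reached saturation at 30 °C; 1 = growth at the plate median or of vehicle wells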
Conditions: S. cerevisiae deletion strains, growth OD

Measured: normalized growth

NNC(=O)c1oc2nc(-c3ccccc3)cc(-c3ccccc3)c2c1N
active: locus YLR113W, strain HOG1, stronger effect = lower value 0.813
inactive: locus YAR019C, strain CDC15, stronger effect = lower value 0.972 | locus YBL105C, strain PKC1, stronger effect = lower value 0.986 | locus YBR135W, strain CKS1, stronger effect = lower value 0.984 | locus YBR136W, strain MEC1, stronger effect = lower value 0.985 | locus YBR160W, strain CDC28, stronger effect = lower value 0.987 | locus YDL017W, strain CDC7, stronger effect = lower value 0.985 | locus YDL028C, strain MPS1, stronger effect = lower value 0.983 | locus YDL101C, strain DUN1, stronger effect = lower value 0.981 | locus YDL108W, strain KIN28, stronger effect = lower value 0.978 | locus YDL132W, strain cdc53, stronger effect = lower value 0.971 | locus YDL214C, strain PRR2, stronger effect = lower value 0.921 | locus YDR052C, strain DBF4, stronger effect = lower value 0.997 | locus YDR054C, strain cdc34, stronger effect = lower value 0.962 | locus YDR226W, strain ADK1, stronger effect = lower value 0.985 | locus YDR477W, strain SNF1, stronger effect = lower value 0.934 | locus YER123W, strain YCK3, stronger effect = lower value 0.913 | locus YER133W, strain GLC7, stronger effect = lower value 0.93 | locus YFL009W, strain cdc4, stronger effect = lower value 0.983 | locus YFL029C, strain CAK1, stronger effect = lower value 0.965 | locus YFR003C, strain YPI1, stronger effect = lower value 0.984 | locus YFR019W, strain FAB1, stronger effect = lower value 0.924 | locus YFR028C, strain CDC14, stronger effect = lower value 0.976 | locus YGR040W, strain KSS1, stronger effect = lower value 0.93 | locus YGR052W, strain FMP48, stronger effect = lower value 0.952 | locus YGR092W, strain DBF2, stronger effect = lower value 0.943 | locus YHR030C, strain SLT2, stronger effect = lower value 0.979 | locus YHR079C, strain IRE1, stronger effect = lower value 1.01 | locus YHR082C, strain KSP1, stronger effect = lower value 0.998 | locus YHR205W, strain SCH9, stronger effect = lower value 0.914 | locus YIL147C, strain SLN1, stronger effect = lower value 0.984 | locus YJL095W, strain BCK1, stronger effect = lower value 0.891 | locus YJL128C, strain PBS2, stronger effect = lower value 0.95 | locus YJL157C, strain FAR1, stronger effect = lower value 0.924 | locus YJR016C, strain ILV3, stronger effect = lower value 0.98 | locus YJR066W, strain TOR1 (second series), stronger effect = lower value 0.887 | locus YJR066W, strain TOR1, stronger effect = lower value 0.983 | locus YKL048C, strain ELM1, stronger effect = lower value 0.956 | locus YKL067W, strain YNK1, stronger effect = lower value 0.948 | locus YKL101W, strain HSL1, stronger effect = lower value 0.937 | locus YKL193C, strain SDS22, stronger effect = lower value 0.977 | locus YKL203C, strain TOR2, stronger effect = lower value 0.989 | locus YLR133W, strain CKI1, stronger effect = lower value 0.942 | locus YLR403W, strain SFP1, stronger effect = lower value 0.924 | locus YML070W, strain DAK1, stronger effect = lower value 0.899 | locus YMR001C, strain CDC5, stronger effect = lower value 0.988 | locus YMR205C, strain PFK2 (second series), stronger effect = lower value 0.953 | locus YMR277W, strain FCP1, stronger effect = lower value 0.983 | locus YNL006W, strain LST8, stronger effect = lower value 0.978 | locus YNL020C, strain ARK1, stronger effect = lower value 0.935 | locus YNL161W, strain CBK1, stronger effect = lower value 0.989 | locus YNL183C, strain NPR1, stronger effect = lower value 0.946 | locus YNL207W, strain RIO2, stronger effect = lower value 0.965 | locus YNL222W, strain SSU72, stronger effect = lower value 0.981 | locus YNL307C, strain MCK1 (second series), stronger effect = lower value 0.895 | locus YOL078W, strain AVO1, stronger effect = lower value 0.954 | locus YOL136C, strain PFK27, stronger effect = lower value 0.844 | locus YOR061W, strain CKA2, stronger effect = lower value 0.958 | locus YOR119C, strain RIO1, stronger effect = lower value 0.996 | locus YOR231W, strain MKK1, stronger effect = lower value 0.884 | locus YOR329C, strain SCD5, stronger effect = lower value 0.985 | locus YPL031C, strain PHO85, stronger effect = lower value 0.907 | locus YPL153C, strain RAD53, stronger effect = lower value 0.953 | locus YPL204W, strain HRR25, stronger effect = lower value 0.907 | locus YPL209C, strain IPL1, stronger effect = lower value 0.982 | locus YPL256C, strain CLN2, stronger effect = lower value 0.939 | locus YPR025C, strain CCL1, stronger effect = lower value 0.984 | locus YPR106W, strain ISR1, stronger effect = lower value 0.977 | locus YPR111W, strain DBF20, stronger effect = lower value 0.961 | strain NNK1, stronger effect = lower value 0.97 | strain TSCII, stronger effect = lower value 0.98

COC(=O)[C@H](NC(=O)c1cc(-c2ccccc2)nc2ccccc12)c1ccccc1
inactive: locus YAL013W, strain DEP1, stronger effect = lower value 1.02 | locus YAL040C, strain CLN3, stronger effect = lower value 1.01 | locus YCL061C, strain MRC1 (second series), stronger effect = lower value 0.998 | locus YDR363W, strain ESC2, stronger effect = lower value 0.989 | locus YER002W, strain NOP16, stronger effect = lower value 1.01 | locus YGR078C, strain PAC10, stronger effect = lower value 0.984 | locus YJR075W, strain HOC1, stronger effect = lower value 1 | locus YNL128W, strain TEP1, stronger effect = lower value 0.996 | locus YNL153C, strain GIM3, stronger effect = lower value 1 | locus YNL175C, strain NOP13, stronger effect = lower value 1.01 | locus YNL197C, strain WHI3, stronger effect = lower value 0.989 | locus YNL224C, strain SQS1, stronger effect = lower value 1.02 | locus YNL322C, strain KRE1, stronger effect = lower value 0.999 | locus YOR083W, strain WHI5 (second series), stronger effect = lower value 1.06 | locus YPL055C, strain LGE1, stronger effect = lower value 0.99 | locus YPL241C, strain CIN2, stronger effect = lower value 0.999
